Compounds with a hit are over-represented: about 5.7% of the library has one in this group of screens.
D3 antag = qHTS of D3 Dopamine Receptor Antagonist: qHTS. D(3) dopamine receptor (Homo sapiens), P35462. D3R cells, DiscoveRx beta-arrestin luminescence, antagonist mode; active compounds read low. max response, negative = inhibition, %. actives 2.5% (n = 360,000). AID 652054, 2013; in the data active = max response below about -50%; inconclusive = no clear call, values can overlap the other calls; note: % is set by controls: 0 for no effect and ±100 for the full control effect
Target sequence (P35462 whole entry, looked up): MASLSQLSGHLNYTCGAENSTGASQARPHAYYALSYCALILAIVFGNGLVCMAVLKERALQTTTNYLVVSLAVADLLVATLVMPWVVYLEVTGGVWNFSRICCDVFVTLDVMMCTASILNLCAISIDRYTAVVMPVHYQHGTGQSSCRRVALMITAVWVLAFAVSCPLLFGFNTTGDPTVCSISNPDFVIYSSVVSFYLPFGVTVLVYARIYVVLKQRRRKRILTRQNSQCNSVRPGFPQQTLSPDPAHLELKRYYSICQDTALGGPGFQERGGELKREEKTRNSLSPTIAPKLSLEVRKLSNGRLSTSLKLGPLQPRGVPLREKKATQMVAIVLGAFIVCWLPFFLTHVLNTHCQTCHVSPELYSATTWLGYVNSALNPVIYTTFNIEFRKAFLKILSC
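Cells plated overnight at 1500 cells/well, then exposed to library compounds with dopamine controls for 90 minutes at 37 degrees C. DiscoveRx reagent added for 30–60 minutes at room temperature; luminescence read, quantitative HTS format.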
HEK293 tox = qHTS of GLP-1 Receptor Inverse Agonists: Cytotox Screen. HEK293 cAMP-luciferase reporter cells, luminescence, 24 h. Potency, µM (doses to about 38.3 µM), inactives show at the top dose activity change, negative = inhibition, actives largely listed as inhibitors. actives 0.13% (n = 410,000);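 note: loss of luciferase light is scored as toxicity; potency is the fitted concentration of half-maximal effect; % is set by controls: 0 for no effect and ±100 for the full control effect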
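Here, cytotoxicity is scored as loss of luminescence. The MLSMR collection was tested on cells seeded in medium containing 10% Nu serum, with a 24 hr compound exposure preceded by 12 hours of culture.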
ClpP mod = qHTS Assay for Activators of ClpP | Potency, µM (top dose mostly 57.5 µM), without a hit: top-dose activity change, negative = active | purified B. subtilis ClpP, FRET peptide cleavage, 20 min | AID 651965, 2013 | actives 1.9% (n = 340,000) | ATP-dependent Clp protease proteolytic subunit (Bacillus subtilis (strain 168)), P80244; active = well fitted falling curve with a large enough effect; inconclusive = small, poorly fitted or top-dose-only effect; inactive = no such curve, though single readings can be large or run the other way; note: potency is the fitted concentration of half-maximal effect; the source files actives as falling curves though it sought activators and does not explain the sign; nearly all actives have a fitted effect of over 65% in size
Target sequence (P80244 whole entry, looked up): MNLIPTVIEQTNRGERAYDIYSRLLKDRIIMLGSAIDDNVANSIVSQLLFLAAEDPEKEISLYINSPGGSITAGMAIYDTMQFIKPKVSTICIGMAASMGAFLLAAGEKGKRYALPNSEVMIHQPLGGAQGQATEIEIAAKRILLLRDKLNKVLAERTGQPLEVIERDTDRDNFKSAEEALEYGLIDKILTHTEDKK
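ClpP 10 microg/mL final, pH 8 Tris/KCl buffer with BSA, glycerol, Tween-20; compound pinned in; FRET-FV substrate; RT 20 min; Ex320/Em430; ΔFRET vs ADEP 5.8 microM, DMSO, no enzyme.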
DRD3 agonist = qHTS of D3 Dopamine Receptor Agonist: qHTS; D(3) dopamine receptor (Homo sapiens), P35462; D3R DiscoveRx beta-arrestin cells, luminescence, 90 min; max activation, %; actives 0.58% (n = 410,000); AID 652048, 2013; in the data active = max activation above about 30%; note: 0% is about no effect
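Cells at 1500/well, incubated overnight, then treated with pinned compounds (dopamine as control) for 90 min at 37 degrees C. DiscoveRx reagent added for 30 - 60 minutes at room temperature; luminescence read.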
GLP1R inv ag = qHTS of GLP-1 Receptor Inverse Agonists (Inhibition Mode); Glucagon-like peptide 1 receptor (Homo sapiens), P43220; HEK293 GLP-1R CRE-luciferase, luminescence, 24 h; GLP-1R form is constitutively active; Potency, µM (doses to about 38.3 µM), inactives show at the top dose activity change, negative = inhibition, most hits filed as inhibitors; actives 1.6% (n = 410,000); AID 624417, 2012; note: potency is the fitted concentration of half-maximal effect; % is set by controls: 0 for no effect and ±100 for the full control effect; nearly all actives have a fitted effect of over 55% in size
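Assay principle: reduced luminescence from a cAMP-responsive reporter in HEK293 cells co-expressing a constitutively active GLP-1R. Conditions: 24 hr compound incubation, 37 deg C, 5% CO2.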
GLP-1R agonist = qHTS of GLP-1 Receptor Agonists; Glucagon-like peptide 1 receptor (Homo sapiens), P43220; HEK293 GLP-1R CRE-luciferase, luminescence, 4-6 h; cells express a hypersensitive GLP-1R form; Potency, µM (doses to about 45.6 µM), for the others: at the highest dose activation, most hits filed as activators; actives 0.007% (n = 380,000); AID 624172, 2012; note: potency is the fitted concentration of half-maximal effect; % of control where 0% means no effect
* hit, by the source's call; ? = inconclusive; . = no result given; ! = a repeat was not active; [ ] = dose if it differs, or a comment. Unless noted, calls come from the whole dose curve; as a rule, active = well fitted curve in the direction sought with a large enough effect; inconclusive = small, poorly fitted or top-dose-only effect, or another doubt; inactive = no such curve, though single readings can be large; an effect the other way counts as inactive or inconclusive.

SMILES | D3 antag | HEK293 tox | ClpP mod | DRD3 agonist | GLP1R inv ag | GLP-1R agonist
Cc1ccc(S(=O)(=O)NCC(=O)NCC2CCCCC2)cc1C | -17.1 | ? | . | 15.1 | -8.5% | 10.3%
Cc1ccnc(-n2c(C)cc(/C=N/NC(=O)COc3cccc4cccnc34)c2C)c1 | -13.2 | 22.8% | 14.1µM* | -15.8 | 30.7% | 5.6%
O=C(COC(=O)C1CCN(S(=O)(=O)c2cccc3cccnc23)CC1)c1ccc(F)cc1 | -52.4* | -0.4% | 1.2% | 5.5 | 4.8% | -6.3%
CC1=C(C(=O)Nc2ccc(Cl)cc2)C(c2ccccc2C)n2ncc(C(=O)Nc3ccc(C)cc3)c2N1 (stereo not given) | . | 0.2% | 31.6µM* | -3.5 | 2.82µM* | .
CC1(C(=O)NCCC#N)CCN1C(=O)C1(c2ccccc2)CC1 (stereo not given) | -63.4* | 0.6% | -28.8% | -10.2 | 21.4% | -8.8%
COc1ccc(C(=O)c2cn(Cc3ccc(F)cc3)c3ccc(C)cc3c2=O)cc1 | . | -13.4% | -2.9% | 5.8 | ? | .
CC(C)(C)c1cc(NC(=O)COC(=O)c2nccnc2N)n(-c2ccccc2)n1 | 19.5 | -2.5% | 22.4µM* | 12.2 | 10.4% | 11.8%
COc1cc(C2C(=O)N(C3CCCCC3)CC(=O)N2C2CCCCC2)ccc1OC(C)C (stereo not given) | . | -7.4% | -2.0% | -9.7 | 10.6% | .
CN(C)CCCN(C(=O)c1ccc(C(=O)c2ccccc2)cc1)c1nc2cc3c(cc2s1)OCO3 | -55.4* | ? | 1.5% | -11.8 | ? | -30.0%
COC(=O)c1ccc2[nH]c(C)cc(=O)c2c1 | 0.4 | -2.6% | 28.2µM* | 4.0 | 4.3% | 2.9%
COc1ccccc1N1CCN(CCCN2CC(=O)N3CCCCC3C2=O)CC1 (stereo not given) | -52.7* | -1.8% | . | -16.8 | 8.1% | -1.7%
Cc1ccc(SCC(=O)Nc2ccc3oc(-c4ccc(F)cc4)nc3c2)cc1 | . | -8.5% | 3.55µM* | 2.2 | 3.2% | .
COC(=O)c1c(-c2ccc(SC)cc2)sc2ccccc12 | 41.8 | 0.0% | 4.3% | 56.4* | -17.2% | 30.2%
CN(C(=O)COc1ncnc2ccccc12)C1CCCCC1 | -10.7 | -9.5% | 22.4µM* | -4.3 | 0.0% | 0.7%
CCc1ccc(OCCCCN(C)Cc2ccccc2)cc1 | -71.3* | 22.7% | -1.7% | -19.8 | ? | 4.6%
O=C(NCCCN1CCCC1)C1CCN(C(=O)c2cc3sccc3n2Cc2ccc(F)cc2)CC1 | -52.4* | -8.4% | 1.6% | -2.7 | 9.8% | -0.3%
CN(Cc1ccc(C(C)(C)C)cc1)c1cccc2ccccc12 | . | . | . | . | . | -0.8%
CC(=O)OC[C@@H]1CN(Cc2ccccc2)C[C@H](n2cnc3c(N4CCOCC4)ncnc32)O1 | -5.0 | 4.1% | -4.6% | -8.8 | 26.7% | 16.8%
COc1ccc(-n2nc(C#N)c(Cl)cc2=O)cc1 | -104.4* | ? | . | -13.1 | ? | -7.7%
O=C(C1CCCN1S(=O)(=O)c1cccc2cccnc12)N1CCn2c1nc1ccccc12 (stereo not given) | ? | 8.9% | 0.4% | -10.6 | 2.0% | -2.3%
CN(CCOc1ccc(F)cc1)Cc1ccccc1 | -69.5* | -3.7% | -2.0% | -15.3 | 0.4% | 18.6%
O=C(COC(=O)c1cccnc1Nc1ccccc1F)NCCN1C(=O)CSC1=O | -56.5* | 1.5% | -2.3% | -1.7 | -10.2% | 15.7%
CCC[C@]1(CCc2ccccc2)CC(O)=C([C@H](CC)c2cccc(NS(=O)(=O)c3ccc(C(F)(F)F)cn3)c2)C(=O)O1 | . | . | . | . | . | -1.3%
COc1cccc(N2CCN(c3ncnc4c3c(-c3ccccc3)cn4-c3ccc(F)cc3)CC2)c1 | . | 8.5% | -2.1% | -2.4 | 2.0% | .
Cc1[nH]c2ccccc2c1CCNC(=O)c1ccc2c(c1[N+](=O)[O-])C(=O)c1ccccc1C2=O | -85.2* | -19.6% | 0.9% | -16.5 | -23.7% | -31.6%
SMILES | D3 antag | HEK293 tox | ClpP mod | DRD3 agonist | GLP1R inv ag | GLP-1R agonist
COc1cc(C(=O)Nc2cccc(-c3nc4cc(C)cc(C)c4o3)c2)cc(OC)c1OC | 41.0 | -1.2% | -1.5% | 51.6* | 2.1% | -3.5%
COCCn1nnnc1SCC(=O)c1ccc(F)cc1 | -66.9* | -12.2% | -0.3% | -2.9 | 29.0% | -2.9%
COc1ccc(CCn2c(=O)c3ccccc3n(CC(=O)Nc3cccc(C)c3)c2=O)cc1OC | . | -1.7% | 15.9% | -11.7 | -2.5% | -1.8%
OC(COc1ccc(Cl)cc1)CN1CCN(c2ccccn2)CC1 (stereo not given) | -7.8 | 10.4% | -0.8% | 11.8 | ? | -4.4%
CCOC(=O)C1(CCOc2ccccc2)CCN(Cc2ccc(OC)cc2)CC1 | -71.9* | -13.7% | -2.7% | -12.1 | 10µM* | -1.0%
NC(=O)c1ccc(Nc2nc(C(N)COCc3ccccc3)cs2)cc1 (stereo not given) | 17.0 | -3.5% | -21.2% | 3.1 | 10.7% | 7.4%
CC1CCCC(NC(=O)COC(=O)CCC(=O)c2ccc(F)cc2)C1C (stereo not given) | -0.8 | -12.1% | 2.51µM* | -0.4 | 9.6% | -11.9%
COc1cccc(/C=C(/C(=O)OCC(N)=O)c2ccccc2)c1 | -6.2 | 8.0% | . | -3.3 | ? | 8.4%
COc1cccc(C(=O)NC(=S)Nc2ccccc2N2CCCCC2)c1 | -10.2 | 0.0% | 0.7% | -9.3 | 5.62µM* | 15.9%
CCCc1nc2cc(C)c(Br)c(C)n2c1Cc1ccccc1OC | ? | 4.0% | -5.7% | -2.0 | ? | 3.9%
C=CC[C@@H](CC(=O)N[C@@H](CO)Cc1ccccc1)C(=O)NC[C@H](OC(=O)[C@@H](CC=C)Cc1ccc(F)cc1)c1ccccc1 | 42.7 | -1.9% | 0.1% | 53.1* | -20.7% | 7.8%
Cc1cccc(CN2CCN([C@H]3CS(=O)(=O)N[C@@H]3COCc3ccccc3)CC2)c1 | -17.5 | 3.6% | -2.4% | -5.9 | -19.4% | -2.6%
CCCn1cc2c(c1-c1cccc(C)c1)c(=O)n(C)c(=O)n2C | 0.0 | -10.6% | 14.1µM* | 2.3 | 13.3% | -3.2%
Cc1cccc(CNC(=O)CCCN2C(=O)COc3ccc(C)cc32)c1 | . | -5.0% | -2.3% | -6.8 | -24.9% | .
O=c1n(Cc2ccc(Cl)cc2)c2ccccc2c2nc(-c3ccccc3)nn12 | . | 6.8% | -20.2% | -1.3 | 1.8% | .
